Assay outcomes deposited in PubChem by several laboratories.
A selection: hits, their analogues and other compounds. The true share with any hit is near 3.6%.
LGR2 antag = inhibitors of bursicon-induced LGR2 CRE-luciferase signal, primary screen, cell-based, HEK293, CRE-luciferase reporter, bursicon stimulation. Drosophila bursicon receptor LGR2 (rickets). bursicon-stimulated, 4 h. inhibition, % at 9.99 µM. 380,000 tested, 0.35% active. AID 720647, 2013;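 active = drop in luminescence signal, shown as inhibition above about 50% in the replicate tests, limit read from the data, passing the limit was not always enough; inconclusive = probably only some replicates passing the limit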;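 note: agonist challenge used bursicon conditioned medium at about half maximal strength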
KKLEB tox = cytotoxicity in KKLEB CF airway cells, primary screen, cytotoxicity control for CF NF-kB inhibitor project, cell-based, uHTS, fluorescence assay plates; KKLEB CF airway cells viability, ATPlite luminescence, overnight; hits give low values; cells stimulated with P. aeruginosa culture filtrate; activity change (cytotoxicity), % at 5 µM; 360,000 tested, 0.36% active;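 active = corrected activity change at or below -50% at 5 µM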
Mdm2 MdmX PPI = inhibitors of human Mdm2-MdmX association, primary screen, cell-based, luminescence, split luciferase, SaOS-2, uHTS | Protein Mdm4 (Homo sapiens) + E3 ubiquitin-protein ligase Mdm2 (Homo sapiens), … | SaOS-2 split-luciferase Mdm2/MdmX complementation | inhibition, % at 8 µM | 330,000 tested, 3% active | AID 485346, 2010;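 active = inhibition of at least 50% at 8 µM in the primary screen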
CF NFkB inh = inhibitors of PAF-induced NF-kB signaling, primary screen, cell-based, GFP fluorescence, uHTS | inhibition, % at 5 µM | KKLEB NF-kB-GFP reporter, GFP fluorescence overnight | 360,000 tested, 0.86% active | AID 588850, 2011;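 active = at least 50% inhibition at 5 µM, scaled per plate between neutral and stimulator controls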;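 note: PAF is a Pseudomonas aeruginosa culture filtrate used as stimulus; plate controls were PAF-stimulated DMSO wells for no effect and unstimulated DMSO wells for full effect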
HSP90 inh = HSP90 inhibitors, primary screen, cell lysate, luminescence; inhibition, % at 5.6 µM; Rabbit reticulocyte lysate, luciferase refolding luminescence, 3 h; Heat shock protein HSP 90 (rabbit reticulocyte lysate; luciferase refolding); 290,000 tested, 0.91% active;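 active = inhibition above the screen-wide mean plus 3 SD, computed separately per campaign, cut at about 16% in these data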;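 note: 0% = DMSO wells and 100% = 60 µM geldanamycin wells; inhibitors lower the luminescence because luciferase stays unfolded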
Peg3 prom inh = Peg3 promoter-driven luciferase inhibitors, primary screen, cell-based, HeLa, luciferase luminescence | HeLa PEG-Prom luciferase reporter, overnight | 360,000 tested, 1.7% active | inhibition, % at 20 µM;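 active = inhibition of at least 50% at 20 µM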
HSP90 inh confirm = HSP90 inhibitors, confirmation, cell lysate, luminescence. shares compounds with HSP90 inh. rabbit reticulocyte lysate, luciferase refolding luminescence, 3 h. inhibition, % at 5.9 µM. 2,300 tested, 64% active; in the data active = inhibition above about 18%;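 note: 0% = vehicle wells and 100% = reference inhibitor wells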
luciferase ctr = firefly luciferase inhibitors, HSP90 counter-screen, confirmation, artefact control for HSP90 inhibitor project, biochemical, luminescence, triplicate; shares compounds with HSP90 inh; purified native firefly luciferase; inhibition, % at 5.9 µM; 2,300 tested, 48% active; AID 1847, 2009;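 active = inhibition above the mean inhibition of all tested sample wells plus 3 SD, cut at about 10% in these data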;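 note: 0% = DMSO with luciferase and 100% = wells lacking luciferase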
Target sequence (P08659 whole entry, looked up): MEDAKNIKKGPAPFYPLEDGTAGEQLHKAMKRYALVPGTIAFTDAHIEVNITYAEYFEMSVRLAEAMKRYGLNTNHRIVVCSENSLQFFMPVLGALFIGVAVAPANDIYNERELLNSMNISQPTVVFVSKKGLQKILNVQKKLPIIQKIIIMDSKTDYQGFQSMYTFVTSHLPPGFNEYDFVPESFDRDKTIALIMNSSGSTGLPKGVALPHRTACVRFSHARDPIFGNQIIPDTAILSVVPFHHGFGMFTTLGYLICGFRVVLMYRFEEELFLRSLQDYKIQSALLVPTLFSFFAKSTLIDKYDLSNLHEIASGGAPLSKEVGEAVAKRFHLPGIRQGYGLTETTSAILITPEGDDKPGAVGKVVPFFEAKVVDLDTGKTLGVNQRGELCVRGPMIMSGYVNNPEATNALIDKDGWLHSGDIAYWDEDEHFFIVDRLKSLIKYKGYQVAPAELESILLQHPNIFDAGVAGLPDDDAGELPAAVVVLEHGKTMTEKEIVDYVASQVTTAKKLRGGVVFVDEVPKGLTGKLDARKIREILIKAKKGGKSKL
* = called active by the depositor.

Screening COc1cccc(C2c3[nH]c4ccccc4c3CCN2Cc2cccn2-c2ncccn2)c1 (configuration not stated) returned LGR2 antag 16, KKLEB tox -8, Mdm2 MdmX PPI 8, CF NFkB inh 5, HSP90 inh -4 and Peg3 prom inh -7.
For COc1cc(/C=N/NC(=O)c2nc(-c3ccccc3)n(-c3ccccc3)n2)ccc1O the results were LGR2 antag 3, KKLEB tox 11, Mdm2 MdmX PPI -3, CF NFkB inh 13, HSP90 inh -1 and Peg3 prom inh -4.
For COc1cccc(-c2cc(C(=O)N3CCOCC3)no2)c1 the results were LGR2 antag -22, KKLEB tox -1, Mdm2 MdmX PPI -48, CF NFkB inh 1, HSP90 inh 18*, Peg3 prom inh -190, HSP90 inh confirm 19* and luciferase ctr -4.
CC(C)CNc1nnnc2c1sc1nc(N3CCOCC3)c3c(c12)CC(C)(C)SC3 was read as KKLEB tox -15, Mdm2 MdmX PPI 35, CF NFkB inh 33, HSP90 inh -1 and Peg3 prom inh 37.
COC(=O)c1ccc(N/C=C/C(=O)c2ccccc2)cc1 was read as LGR2 antag -37, KKLEB tox -20, Mdm2 MdmX PPI -64, CF NFkB inh -10, HSP90 inh 21*, Peg3 prom inh -147, HSP90 inh confirm 52* and luciferase ctr 3.
Screening O=C(C[C@H]1C=C[C@@H](NC(=O)C2CCOCC2)[C@@H](CO)O1)NCC1CC1 returned LGR2 antag -14.
Screening COC(=O)c1c(-c2ccc(C)cc2)csc1NC(=O)Cc1ccc(OC)c(OC)c1 returned LGR2 antag 7, KKLEB tox -6, CF NFkB inh 3, HSP90 inh 6 and Peg3 prom inh 19.
C[C@@H]1C[C@H]2[C@@H]3C[C@H](F)C4=CC(=O)C(Cl)=C[C@]4(C)[C@@]3(F)[C@@H](O)C[C@]2(C)[C@@]1(O)C(=O)CO was read as Mdm2 MdmX PPI -10 and HSP90 inh 2.
Screening O=C(Nc1nnc(COc2ccccc2F)s1)Nc1ccccc1F returned KKLEB tox -17, Mdm2 MdmX PPI 13, CF NFkB inh 14, HSP90 inh 6 and Peg3 prom inh 9.
For CN(C)c1ccc(N=Nc2ccccc2Br)cc1 the results were LGR2 antag inconclusive, KKLEB tox -34, Mdm2 MdmX PPI -86, CF NFkB inh -9, HSP90 inh 52*, Peg3 prom inh -139, HSP90 inh confirm 65* and luciferase ctr 54*.
For NNC(=S)Nc1ccccc1Cl the results were LGR2 antag -26, KKLEB tox 2, Mdm2 MdmX PPI 6, CF NFkB inh 6, HSP90 inh 45*, Peg3 prom inh -8, HSP90 inh confirm 27* and luciferase ctr -17.
For O=C1CCN(Cc2ccccc2)CCN1CCOc1ccccc1 the results were LGR2 antag -52, KKLEB tox 32, Mdm2 MdmX PPI -31, CF NFkB inh -24, HSP90 inh 17*, Peg3 prom inh -136, HSP90 inh confirm 13 and luciferase ctr 21*.
C[C@@H]1CCCCO[C@H](CN(C)C(=O)Nc2ccc(C(F)(F)F)cc2)[C@@H](C)CN([C@@H](C)CO)C(=O)c2cc(NC(=O)C3CCCCC3)ccc2O1 was read as LGR2 antag 1.
`O=C(O)c1ccc(N/N=C2/CCCc3ccccc32)cc1` gave LGR2 antag -55, KKLEB tox -4, Mdm2 MdmX PPI 4, CF NFkB inh -8, HSP90 inh 18*, Peg3 prom inh -138, HSP90 inh confirm 2 and luciferase ctr -6.
COCCNC(=O)CCSc1nc(-c2ccc(OC)cc2)cc(C(F)(F)F)n1 was read as KKLEB tox -6, Mdm2 MdmX PPI 25, CF NFkB inh 3, HSP90 inh 0 and Peg3 prom inh -4.
For O=C(COC(=O)c1ccccc1[N+](=O)[O-])c1ccc(C2CCCCC2)cc1 the results were KKLEB tox -7, Mdm2 MdmX PPI 37, CF NFkB inh 4, HSP90 inh 51*, Peg3 prom inh -34, HSP90 inh confirm 63* and luciferase ctr 79*.
For CCNC(=O)COC(=O)c1ccc(-c2nc3ccccc3s2)s1 the results were LGR2 antag 10, KKLEB tox -5, Mdm2 MdmX PPI -19, CF NFkB inh -10, HSP90 inh 9 and Peg3 prom inh -111.
`O=C(OCc1ccc(Br)cc1)c1cccnc1` gave LGR2 antag -10, KKLEB tox 0, Mdm2 MdmX PPI 1, CF NFkB inh -17, HSP90 inh 41*, Peg3 prom inh 8, HSP90 inh confirm -5 and luciferase ctr -16.
For Cc1c(NC(=O)c2ccccc2N)cccc1C(=O)O the results were KKLEB tox 8, Mdm2 MdmX PPI -29, CF NFkB inh -10, HSP90 inh 20*, Peg3 prom inh -96, HSP90 inh confirm 13 and luciferase ctr -6.
`O=C(O)c1cc(NC(=O)c2ccc(Cl)c([N+](=O)[O-])c2)cc(C(=O)O)c1` gave LGR2 antag -9, KKLEB tox 13, Mdm2 MdmX PPI -8, CF NFkB inh -7, HSP90 inh -1 and Peg3 prom inh 11.
Screening c1ccc(-c2cn3c(n2)-c2ccccc2C3)cc1 returned LGR2 antag inconclusive, KKLEB tox -29, Mdm2 MdmX PPI -111, CF NFkB inh -3, HSP90 inh 18*, Peg3 prom inh -6, HSP90 inh confirm 51* and luciferase ctr 42*.
`N#C[C@@H]1[C@H](c2ccccc2C2=CCCCC2)[C@H](CO)N1S(=O)(=O)c1cccc(F)c1` gave LGR2 antag 13.
For Cc1ccc(-c2ccc3c(c2)O[C@@H](CN(C)C(=O)Nc2ccc(C(F)(F)F)cc2)[C@H](C)CN([C@H](C)CO)S3(=O)=O)cc1 the results were LGR2 antag 7.
